From the supplement of paper PMC11732987, “Enantioselective OTUD7B fragment discovery through chemoproteomics screening and high-throughput optimisation” (Communications Chemistry, 2025)

Key:
Assay in all cases: log2 ratio of Biotin-Ahx-Ub-VS probe labelling (compound/DMSO); higher = less target engagement, active = hit call of the paper (q ≤ 0.05, log2 ratio ≤ -1)
Settings in all cases: treatment time: 3 h
[1] = compound: CCC1N(CCc2sccc12)C(=O)CCl
In short: (§1)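 Compound at 50 or 200 µM, or DMSO, was applied for 3 h in triplicate to HEK293T lysate (495 µg per sample, Tris/CHAPS/IGEPAL buffer with protease inhibitors), after which Biotin-Ahx-Ub-VS was added at 0.5 µM final for 1 h. The labelled DUBs were pulled down with NeutrAvidin, digested with LysC and trypsin, and run by diaPASEF LC-MS/MS. Ratios are averaged base-two logs of compound over DMSO from median-normalised label-free quantities by unpaired t-test, counting only proteins with at least 2 unique peptides.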

[2] = compound: CN1c2ccccc2C(CS1(=O)=O)NC(=O)CCl
In short: as §1

[3] = compound: Cl.ClCC(=O)N1CCc2ncncc2C1
In short: as §1

[4] = compound: Cl.Cn1ncc2C(CCCc12)NC(=O)CCl
In short: as §1

[5] = compound: ClCC(=O)NC1CCOc2ccccc12
In short: as §1

[6] = compound: ClCC(=O)NC1CCCc2ccccc12
In short: (§2)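 Average ratios of compound to vehicle were obtained by unpaired t-test. Beforehand, 495 µg samples of HEK293T lysate in buffer with protease inhibitors were treated in triplicate with compound over a concentration series or vehicle for 3 h, then with 0.5 µM final Biotin-Ahx-Ub-VS for 1 h. Labelled deubiquitinases were NeutrAvidin-enriched, digested and quantified label-free by diaPASEF LC-MS/MS in Spectronaut, normalised to the global median. Values are log2 and cover proteins with at least two unique peptides.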

[7] = compound: ClCC(=O)N[C@@H]1CCCc2ccccc12
In short: as §2

[8] = compound: ClCC(=O)N[C@H]1CCCc2ccccc12
In short: as §2

[9] = compound: CCC1N(CCc2cc(OC)c(Cl)cc12)C(=O)CCl
In short: as §1

[10] = compound: CCCC1N(CCc2cc(OC)c(OC)cc12)C(=O)CCl
In short: as §1

Measured: log2 ratio of Biotin-Ahx-Ub-VS probe labelling

ALG13 (UniProt Q9NP73)
Sequence of UniProt Q9NP73 (Q9NP73 whole entry): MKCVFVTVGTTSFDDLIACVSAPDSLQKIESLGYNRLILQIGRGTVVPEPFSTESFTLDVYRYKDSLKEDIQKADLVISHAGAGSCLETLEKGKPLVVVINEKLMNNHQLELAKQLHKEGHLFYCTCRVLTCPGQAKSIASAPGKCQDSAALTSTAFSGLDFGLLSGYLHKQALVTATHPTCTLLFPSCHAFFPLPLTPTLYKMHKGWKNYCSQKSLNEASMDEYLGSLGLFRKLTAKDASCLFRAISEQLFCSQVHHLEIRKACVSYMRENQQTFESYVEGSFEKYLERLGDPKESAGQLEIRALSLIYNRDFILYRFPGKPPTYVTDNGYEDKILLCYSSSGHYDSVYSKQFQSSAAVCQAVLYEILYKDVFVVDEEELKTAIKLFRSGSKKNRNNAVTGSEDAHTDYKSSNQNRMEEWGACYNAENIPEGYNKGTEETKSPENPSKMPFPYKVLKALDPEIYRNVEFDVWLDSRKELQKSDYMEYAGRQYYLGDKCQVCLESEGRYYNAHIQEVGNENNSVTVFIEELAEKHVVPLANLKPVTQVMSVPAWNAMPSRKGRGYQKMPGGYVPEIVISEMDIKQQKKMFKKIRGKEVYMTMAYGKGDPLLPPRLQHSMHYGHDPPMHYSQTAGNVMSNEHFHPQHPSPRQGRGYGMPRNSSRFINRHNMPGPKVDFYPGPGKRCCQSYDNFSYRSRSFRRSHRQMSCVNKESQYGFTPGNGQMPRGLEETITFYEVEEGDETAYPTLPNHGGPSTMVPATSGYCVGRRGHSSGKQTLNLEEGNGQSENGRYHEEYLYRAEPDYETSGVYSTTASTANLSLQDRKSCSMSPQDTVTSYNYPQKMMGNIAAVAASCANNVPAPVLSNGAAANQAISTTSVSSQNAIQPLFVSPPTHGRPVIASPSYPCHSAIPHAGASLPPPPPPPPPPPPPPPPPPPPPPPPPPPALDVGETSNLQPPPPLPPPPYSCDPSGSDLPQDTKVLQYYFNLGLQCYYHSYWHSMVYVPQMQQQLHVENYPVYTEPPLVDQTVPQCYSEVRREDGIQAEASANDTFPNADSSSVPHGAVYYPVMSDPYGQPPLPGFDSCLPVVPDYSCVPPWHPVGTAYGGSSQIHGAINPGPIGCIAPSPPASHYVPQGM
inactive: [1]; compound concentration: 50uM 0.393 | [1]; compound concentration: 200uM 0.533 | [2]; compound concentration: 50uM 0.284 | [2]; compound concentration: 200uM 0.203 | [3]; compound concentration: 50uM 0.0225 | [3]; compound concentration: 200uM 0.439 | [4]; compound concentration: 50uM 0.238 | [4]; compound concentration: 200uM -0.0439 | [5]; compound concentration: 50uM 0.11 | [5]; compound concentration: 200uM 0.324 | [6]; compound concentration: 0.78uM 0.19 | [6]; compound concentration: 1.56uM 0.107 | [6]; compound concentration: 3.13uM -0.625 | [6]; compound concentration: 6.25uM -0.155 | [6]; compound concentration: 12.5uM -0.336 | [6]; compound concentration: 25uM -0.19 | [6]; compound concentration: 50uM -0.356 | [6]; compound concentration: 100uM 0.221 | [6]; compound concentration: 200uM -0.15 | [7]; compound concentration: 0.78uM 0.187 | [7]; compound concentration: 1.56uM 0.128 | [7]; compound concentration: 3.13uM 0.146 | [7]; compound concentration: 6.25uM 0.328 | [7]; compound concentration: 12.5uM 0.0757 | [7]; compound concentration: 25uM -0.0189 | [7]; compound concentration: 50uM -0.26 | [7]; compound concentration: 100uM -0.0849 | [7]; compound concentration: 200uM 0.156 | [8]; compound concentration: 0.78uM 0.0472 | [8]; compound concentration: 1.56uM -0.48 | [8]; compound concentration: 3.13uM 0.0655 | [8]; compound concentration: 6.25uM -0.00893 | [8]; compound concentration: 12.5uM -0.0224 | [8]; compound concentration: 25uM 0.337 | [8]; compound concentration: 50uM -0.216 | [8]; compound concentration: 100uM 0.0146 | [8]; compound concentration: 200uM -0.203 | [9]; compound concentration: 50uM 0.0103 | [9]; compound concentration: 200uM 0.0355 | [10]; compound concentration: 50uM 0.0738 | [10]; compound concentration: 200uM 0.242

UCHL5 (UniProt Q9Y5K5)
Sequence of UniProt Q9Y5K5 (Q9Y5K5 whole entry): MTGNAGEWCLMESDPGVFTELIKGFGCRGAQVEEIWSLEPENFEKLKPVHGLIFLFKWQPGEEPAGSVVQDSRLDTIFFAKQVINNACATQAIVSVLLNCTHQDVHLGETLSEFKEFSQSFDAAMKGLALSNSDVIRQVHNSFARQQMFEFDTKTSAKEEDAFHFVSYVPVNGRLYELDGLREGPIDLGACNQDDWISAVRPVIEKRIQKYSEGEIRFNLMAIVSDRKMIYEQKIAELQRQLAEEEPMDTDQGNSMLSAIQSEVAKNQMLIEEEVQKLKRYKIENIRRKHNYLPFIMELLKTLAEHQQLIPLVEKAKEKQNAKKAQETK
inactive: [1]; compound concentration: 50uM -0.261 | [1]; compound concentration: 200uM -0.413 | [2]; compound concentration: 50uM -0.312 | [2]; compound concentration: 200uM -0.412 | [3]; compound concentration: 50uM -0.053 | [3]; compound concentration: 200uM -0.389 | [4]; compound concentration: 50uM 0.0591 | [4]; compound concentration: 200uM -0.0343 | [5]; compound concentration: 50uM -0.0586 | [5]; compound concentration: 200uM -0.0877 | [6]; compound concentration: 0.78uM -0.151 | [6]; compound concentration: 1.56uM -0.0693 | [6]; compound concentration: 3.13uM -0.187 | [6]; compound concentration: 6.25uM -0.075 | [6]; compound concentration: 12.5uM -0.156 | [6]; compound concentration: 25uM -0.346 | [6]; compound concentration: 50uM -0.111 | [6]; compound concentration: 100uM -0.166 | [6]; compound concentration: 200uM -0.211 | [7]; compound concentration: 0.78uM -0.425 | [7]; compound concentration: 1.56uM -0.183 | [7]; compound concentration: 3.13uM -0.22 | [7]; compound concentration: 6.25uM -0.255 | [7]; compound concentration: 12.5uM -0.281 | [7]; compound concentration: 25uM -0.176 | [7]; compound concentration: 50uM -0.209 | [7]; compound concentration: 100uM -0.17 | [7]; compound concentration: 200uM -0.35 | [8]; compound concentration: 0.78uM -0.162 | [8]; compound concentration: 1.56uM -0.217 | [8]; compound concentration: 3.13uM -0.188 | [8]; compound concentration: 6.25uM 0.0176 | [8]; compound concentration: 12.5uM -0.23 | [8]; compound concentration: 25uM -0.161 | [8]; compound concentration: 50uM -0.0913 | [8]; compound concentration: 100uM -0.178 | [8]; compound concentration: 200uM -0.266 | [9]; compound concentration: 50uM -0.0479 | [9]; compound concentration: 200uM -0.725 | [10]; compound concentration: 50uM -0.464 | [10]; compound concentration: 200uM -0.644

BAP1 (UniProt Q92560)
Sequence of UniProt Q92560 (Q92560 whole entry): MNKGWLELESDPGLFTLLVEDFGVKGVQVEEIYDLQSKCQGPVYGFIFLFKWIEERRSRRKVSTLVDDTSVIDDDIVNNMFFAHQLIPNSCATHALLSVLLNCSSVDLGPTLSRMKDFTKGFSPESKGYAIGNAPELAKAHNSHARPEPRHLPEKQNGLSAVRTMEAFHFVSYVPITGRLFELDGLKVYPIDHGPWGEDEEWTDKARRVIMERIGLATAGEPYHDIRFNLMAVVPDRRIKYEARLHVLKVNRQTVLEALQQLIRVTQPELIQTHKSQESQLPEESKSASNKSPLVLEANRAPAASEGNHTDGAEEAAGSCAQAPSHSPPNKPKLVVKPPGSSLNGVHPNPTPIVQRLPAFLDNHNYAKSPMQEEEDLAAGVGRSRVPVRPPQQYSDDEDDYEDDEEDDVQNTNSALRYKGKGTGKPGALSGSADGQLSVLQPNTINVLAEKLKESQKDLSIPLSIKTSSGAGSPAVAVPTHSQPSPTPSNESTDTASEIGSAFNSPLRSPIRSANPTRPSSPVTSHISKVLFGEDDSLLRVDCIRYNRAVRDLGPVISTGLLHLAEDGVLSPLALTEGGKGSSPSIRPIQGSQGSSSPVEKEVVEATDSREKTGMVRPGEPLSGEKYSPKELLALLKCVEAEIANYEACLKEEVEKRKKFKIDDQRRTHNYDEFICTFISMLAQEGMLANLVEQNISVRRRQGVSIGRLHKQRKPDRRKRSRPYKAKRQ
active: [2]; compound concentration: 200uM -2.09 | [3]; compound concentration: 200uM -1.04 | [4]; compound concentration: 200uM -1.03 | [5]; compound concentration: 200uM -2.15 | [6]; compound concentration: 200uM -1.34 | [7]; compound concentration: 200uM -1.54 | [8]; compound concentration: 200uM -1.39
inactive: [1]; compound concentration: 50uM -0.142 | [1]; compound concentration: 200uM -0.347 | [2]; compound concentration: 50uM -0.805 | [3]; compound concentration: 50uM -0.468 | [4]; compound concentration: 50uM -0.38 | [5]; compound concentration: 50uM -0.598 | [6]; compound concentration: 0.78uM -0.121 | [6]; compound concentration: 1.56uM 0.0581 | [6]; compound concentration: 3.13uM -0.0976 | [6]; compound concentration: 6.25uM -0.0118 | [6]; compound concentration: 12.5uM -0.122 | [6]; compound concentration: 25uM -0.306 | [6]; compound concentration: 50uM -0.368 | [6]; compound concentration: 100uM -0.762 | [7]; compound concentration: 0.78uM -0.169 | [7]; compound concentration: 1.56uM -0.0659 | [7]; compound concentration: 3.13uM -0.0706 | [7]; compound concentration: 6.25uM -0.137 | [7]; compound concentration: 12.5uM -0.178 | [7]; compound concentration: 25uM -0.163 | [7]; compound concentration: 50uM -0.418 | [7]; compound concentration: 100uM -0.683 | [8]; compound concentration: 0.78uM -0.119 | [8]; compound concentration: 1.56uM -0.0453 | [8]; compound concentration: 3.13uM -0.0819 | [8]; compound concentration: 6.25uM 0.12 | [8]; compound concentration: 12.5uM -0.18 | [8]; compound concentration: 25uM -0.239 | [8]; compound concentration: 50uM -0.305 | [8]; compound concentration: 100uM -0.756 | [9]; compound concentration: 50uM -0.0732 | [9]; compound concentration: 200uM -0.717 | [10]; compound concentration: 50uM -0.385 | [10]; compound concentration: 200uM -0.766

USP22 (UniProt Q9UPT9)
Sequence of UniProt Q9UPT9 (Q9UPT9 whole entry): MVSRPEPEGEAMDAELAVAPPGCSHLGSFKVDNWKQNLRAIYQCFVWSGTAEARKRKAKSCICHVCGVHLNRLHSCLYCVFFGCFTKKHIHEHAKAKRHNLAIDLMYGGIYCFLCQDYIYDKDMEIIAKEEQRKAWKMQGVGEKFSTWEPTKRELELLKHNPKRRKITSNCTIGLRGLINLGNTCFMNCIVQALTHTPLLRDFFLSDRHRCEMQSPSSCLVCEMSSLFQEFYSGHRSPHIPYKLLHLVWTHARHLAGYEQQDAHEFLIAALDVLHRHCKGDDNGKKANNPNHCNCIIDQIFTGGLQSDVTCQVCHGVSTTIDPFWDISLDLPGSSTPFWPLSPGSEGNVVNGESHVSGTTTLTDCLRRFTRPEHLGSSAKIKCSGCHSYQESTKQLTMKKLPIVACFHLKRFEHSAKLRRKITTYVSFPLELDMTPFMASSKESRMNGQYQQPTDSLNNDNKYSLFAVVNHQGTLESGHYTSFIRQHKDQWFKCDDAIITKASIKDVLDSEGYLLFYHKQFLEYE
inactive: [1]; compound concentration: 50uM -0.0676 | [1]; compound concentration: 200uM -0.0769 | [2]; compound concentration: 50uM -0.0879 | [2]; compound concentration: 200uM -0.227 | [3]; compound concentration: 50uM 0.165 | [3]; compound concentration: 200uM -0.284 | [4]; compound concentration: 50uM 0.167 | [4]; compound concentration: 200uM -0.0888 | [5]; compound concentration: 50uM 0.0839 | [5]; compound concentration: 200uM -0.0221 | [6]; compound concentration: 0.78uM -0.256 | [6]; compound concentration: 1.56uM -0.271 | [6]; compound concentration: 3.13uM -0.269 | [6]; compound concentration: 6.25uM -0.318 | [6]; compound concentration: 12.5uM -0.0891 | [6]; compound concentration: 25uM -0.169 | [6]; compound concentration: 50uM -0.192 | [6]; compound concentration: 100uM -0.263 | [6]; compound concentration: 200uM -0.376 | [7]; compound concentration: 0.78uM -0.254 | [7]; compound concentration: 1.56uM -0.18 | [7]; compound concentration: 3.13uM -0.341 | [7]; compound concentration: 6.25uM -0.0166 | [7]; compound concentration: 12.5uM -0.101 | [7]; compound concentration: 25uM -0.166 | [7]; compound concentration: 50uM -0.259 | [7]; compound concentration: 100uM -0.0453 | [7]; compound concentration: 200uM -0.238 | [8]; compound concentration: 0.78uM -0.107 | [8]; compound concentration: 1.56uM -0.258 | [8]; compound concentration: 3.13uM -0.171 | [8]; compound concentration: 6.25uM -0.0996 | [8]; compound concentration: 12.5uM -0.17 | [8]; compound concentration: 25uM -0.0497 | [8]; compound concentration: 50uM -0.0246 | [8]; compound concentration: 100uM -0.0113 | [8]; compound concentration: 200uM -0.194 | [9]; compound concentration: 50uM -0.141 | [9]; compound concentration: 200uM -0.349 | [10]; compound concentration: 50uM -0.229 | [10]; compound concentration: 200uM -0.475
